40 compounds from PubChem BioAssay (Tox21) can be followed below.

Results filed as inconclusive are left out. Values without a mark were called inactive. Calls follow the shape of the dose curve; as a rule, active = well fitted cell-killing curve with a large enough effect in the repeat runs; inconclusive = weak or mixed curves, or effect the other way; inactive = no such curve, though single readings can be large or run the other way.
% is scaled to controls: 0 for no effect and ±100 for the full control effect.

A short description of this assay: qHTS assay to identify small molecule antagonists of the progesterone receptor (PR) signaling pathway - cell viability counter screen (AID 1346798). Also: nearly all actives have a fitted effect of over 50% in size. Conditions: PR-UAS-bla HEK293T viability, CellTiter-Glo luminescence, 16 h; series mostly up to 92.4 µM; activity change, negative = cytotoxicity: at the top concentration. From the text:
National Center for Advancing Translational Sciences [NCATS]
NIH Chemical Genomics Center [NCGC]
U.S. Environmental Protection Agency [EPA]
National Institutes of Environmental Health Sciences [NIEHS]
National Toxicology Program [NTP]
U.S. Food and Drug Administration [FDA]
Progesterone receptor (PR), a nuclear hormone receptor, plays an important role in development, metabolic homeostasis and reproduction. It is activated by the steroid hormone progesterone. Endocrine disrupting chemicals (EDCs) and their interactions with steroid hormone receptors like PR causes disruption of normal endocrine function. To identify the compounds that inhibit PR signaling, a PR-UAS-bla GripTite cell line i.e. PR-UAS-bla HEK293T (Invitrogen, Carlsbad, CA, USA) containing a beta-lactamase reporter gene under the control of an UAS response element was used to screen Tox21 10K compound library. The cytotoxicity of the Tox21 compound library against the PR-bla cell line was tested in parallel by measuring the cell viability using CellTiter-Glo assay in the same wells.
Tox21 Assay Protocol Summary:
PR-UAS-bla HEK293T cells were dispensed at 3,000 cells/4 uL of assay medium containing 2% charcoal stripped FBS per well into black wall/clear-bottom 1536-well plates using a Multidrop Combi (ThermoFisher Scientific, Waltham, MA) dispenser. After the assay plates were incubated at a 37C and 5% CO2 for 4 hr, 23 nL of compounds dissolved in DMSO, positive controls or DMSO only was transferred to the assay plate by a Pintool station (Kalypsys, San Diego, CA), followed by addition of 1 uL of R5020 in assay medium using a Flying Reagent Dispenser (FRD, Aurora Discovery, San Diego, CA). The plates were incubated at 37C and 5% CO2 for 16 hr. Then 1 uL of LiveBLAzer B/G FRET substrate was added using a Flying Reagent Dispenser, the plates were incubated at room temperature for 2 hours, and fluorescence intensity was measured by an Envision plate reader (PerkinElmer, Shelton, CT). For cell viability readout that measures cytotoxicity, 4 uL/well of CellTiter-Glo reagent was added into the assay plates using a FRD. After 30 min incubation at room temperature, the luminescence intensity in the plates was measured using a ViewLux (PerkinElmer) plate reader.
(In qHTS, concentration-response curves come from the screen itself.)
For the compound `CC(=O)c1ccc(O)c(C(N)=O)c1`, the “activity change, negative = cytotoxicity” value is -0.383% [at 42.5 µM].
For the compound `CCCCc1ccc(Cl)cc1`, the “activity change, negative = cytotoxicity” value is -13.4%.
As to `C=CCN1CCc2nc(N)sc2CC1`, the “activity change, negative = cytotoxicity” value was 10.9% [at 42.5 µM].
As to `C=CCn1cc[n+](C)c1`, the “activity change, negative = cytotoxicity” value was 8.67%.
Turning to `CC(CC(=O)Cl)CC(C)(C)C` (stereo not given), the “activity change, negative = cytotoxicity” value is 13%.
As to `COc1cc(NS(=O)(=O)c2ccc(N)cc2)ncn1`, the “activity change, negative = cytotoxicity” value was 7.57% [at 42.5 µM].
Consider `CC(O)CCCCn1c(=O)c2c(ncn2C)n(C)c1=O` (stereo not given), for which the “activity change, negative = cytotoxicity” value was 6.55% [at 42.5 µM].
`CCCCNCC`: the “activity change, negative = cytotoxicity” value is 0.811%.
As to `COC(=O)c1ccc(C(=O)O)cc1`, the “activity change, negative = cytotoxicity” value is -3.7%.
For the compound `O=S(=O)(O)CC(O)CCl` (stereo not given), the “activity change, negative = cytotoxicity” value was -4.3%.
Next, `CCCOc1ccc(C(=O)OCCN(CC)CC)cc1N`: -14% [at 42.5 µM]; `CN(C)CCc1c[nH]c2ccc(C[C@H]3COC(=O)N3)cc12`: 5.1% [at 42.5 µM]; `COC(=O)c1cc(Cl)c(NC(C)=O)cc1OC`: 4.7% [at 42.5 µM].
Turning to `CC(C)OC(=O)C(C(=O)OC(C)C)=C1SC=CS1`, the “activity change, negative = cytotoxicity” value was 7.38% [at 42.5 µM].
Regarding `O=C(O)Cc1ccccc1Oc1ccc(Cl)cc1Cl`, the “activity change, negative = cytotoxicity” value is 0.503% [at 42.5 µM].
Next, `COc1cc(C(=O)NC2CCCNC2)cc(OC)c1OC` (stereo not given): 5.72% [at 42.5 µM]; `CC(C)C[P+](C)(CC(C)C)CC(C)C`: -0.332%.
Next, `CC(C)(O)c1ccc(C(C)(C)O)cc1`: 14.3%; `O=C(OOC(=O)c1ccccc1)c1ccccc1`: -1.47% [at 42.5 µM].
Turning to `COC(=O)C(c1ccccc1Cl)N1CCc2sccc2C1` (stereo not given), the “activity change, negative = cytotoxicity” value is -23.1% [at 42.5 µM].
For the compound `N#Cc1cc(NC(=O)C(=O)O)c(Cl)c(NC(=O)C(=O)O)c1`, the “activity change, negative = cytotoxicity” value is 6.69% [at 42.5 µM].
The result for `COC(=O)/C=C(\C)CCC=C(C)C` reads 42.7%; that for `O=C(O)/C=C(\CC(=O)O)C(=O)O`, 1.61% [at 42.5 µM].
Take `CC(CN1CC(=O)NC(=O)C1)N1CC(=O)NC(=O)C1` (stereo not given): the “activity change, negative = cytotoxicity” value was -15%.
In the case of `CCCCCC(=O)CC`, the “activity change, negative = cytotoxicity” value was 0.259%.
Regarding `C/C=C/C(=O)CCCC`, the “activity change, negative = cytotoxicity” value is -9.79%.
The result for `CCC(=O)OCCOc1ccccc1` reads 0.569%; that for `Cc1cc(O)c(Cl)cc1C`, 15.2%; that for `C=CCN(CC=C)CC=C`, -11.6%.
Regarding `CNC(=O)c1c(I)c(NC(C)=O)c(I)c(C(=O)O)c1I`, the “activity change, negative = cytotoxicity” value is 9.75% [at 42.5 µM].
For `C[C@@H](CN1CC(=O)NC(=O)C1)N1CC(=O)NC(=O)C1`, the “activity change, negative = cytotoxicity” value was 0.821% [at 42.5 µM].
Next, `CN(C)c1ccncc1`: -12.1%.
The result for `COCc1nnc(-c2ccc[n+]([O-])c2)n1-c1c(Cl)c(Cl)cc2[nH]c(=O)c(=O)[nH]c12` reads 1.25%; that for `CCCCN=C(N)N=C(N)N`, 1.79% [at 42.5 µM]; that for `N[C@H]1C(O)O[C@H](CO)[C@@H](O)[C@@H]1O` (stereo not given in full), 2.28% [at 42.5 µM].
As to `CC(C)(C)C(=O)CC(=O)C(C)(C)C`, the “activity change, negative = cytotoxicity” value is -4.2%.
On to `CC(=O)Nc1ccc(S(=O)(=O)Nc2cc(C)on2)cc1`, for which the “activity change, negative = cytotoxicity” value was 3.68% [at 42.5 µM].
Take `C[C@H]1COc2c(C3(N)CC3)c(F)cc3c(=O)c(C(=O)O)cn1c23`: the “activity change, negative = cytotoxicity” value is 0.676% [at 42.5 µM].
Take `COC(C)(C)CC(C)=O`: the “activity change, negative = cytotoxicity” value is -7.75%.
For `CC1(C)C(=O)C(C)(C)C1=O`, the “activity change, negative = cytotoxicity” value was -8.76%.
